Data on twelve compounds can be found in PubChem BioAssay (NCATS).

Inconclusive results are not listed. Active and inactive are the calls of the source. Unless noted, calls come from the whole dose curve; as a rule, active = well fitted curve in the direction sought with a large enough effect; inconclusive = small, poorly fitted or top-dose-only effect, or another doubt; inactive = no such curve, though single readings can be large; an effect the other way counts as inactive or inconclusive.

Peptidyl-prolyl cis-trans isomerase NIMA-interacting 1 (Homo sapiens), sequence (Q13526 whole entry, looked up): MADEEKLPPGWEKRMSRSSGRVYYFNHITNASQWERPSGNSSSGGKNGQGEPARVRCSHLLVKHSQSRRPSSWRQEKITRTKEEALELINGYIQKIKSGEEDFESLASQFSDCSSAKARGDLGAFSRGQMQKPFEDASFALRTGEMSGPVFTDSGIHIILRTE

System in the first experiment: not listed separately
Briefly: Nrf2 qHTS screen for inhibitors: Validation (AID 493153; active = well fitted inhibition curve with a large enough effect in the main read-out, with a control signal flat, not every such curve was filed as active;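 for activity change, negative = inhibition: A549 cells with ARE-driven firefly luciferase reporter reporting Nrf2 activity; % of control where 0% means no effect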). To be noted: A549 ARE-Fluc reporter, 18-24 h; viability change: measured here: cytotoxicity max response; luciferase luminescence, at 46.1 µM (top of the series); activity change, negative = inhibition: at the top concentration. The procedure, abridged:
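In this counterscreened reporter format, each well gives two signals: CellTiter-Fluor fluorescence for cytotoxicity and ARE-luciferase luminescence for Nrf2 function. A549 ARE_Fluc cells in 5% FBS OPTI-MEM were exposed to compound titrations for 18-24 h.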
A general note: Quantitative high-throughput screening tests each substance at several concentrations.
For `N[C@@H](Cc1cnc[nH]1)C(=O)O`, the “activity change, negative = inhibition” value is -14.1% (inactive) and the viability change was 0.846%.

For `Nc1cc(Cl)c(NC2=NCCN2)c(Cl)c1`, the “activity change, negative = inhibition” value is 4.74% (inactive) and the viability change came out at 1.6%.

On to `CNCCC(Oc1ccccc1C)c1ccccc1` (centres undefined), for which the “activity change, negative = inhibition” value is 6.44% (inactive) and the viability change was 3.06%.

Turning to `O=C1CCC(c2ccc(-n3ccnc3)cc2)=NN1`, the “activity change, negative = inhibition” value was 0.305% (inactive) and the viability change worked out at 9.43%.

Regarding `C[C@@H]1C(=O)NC2=Nc3cccc(Cl)c3CN21`, the “activity change, negative = inhibition” value was 7.05% (inactive) and the viability change turned out to be 3.84%.

For `C[N+]1(CCCCC[N+]2(C)CCCC2)CCCC1`, the “activity change, negative = inhibition” value is 3.24% (inactive) and the viability change was 1.12%.

On to `C[C@]12CC[C@@H]3c4ccc(O)cc4CC[C@H]3[C@@H]1CC[C@@H]2O`, for which the “activity change, negative = inhibition” value was -13.8% (inactive) and the viability change came to 1.87%.

On to `CC1(C)CCC(NC(=O)[C@@H](N)CCC(=O)O)CC1`, for which the “activity change, negative = inhibition” value was -2.42% (inactive) and the viability change came to 2.98%.

As to `CC(C)COC(=O)OCN1C(=O)CN(CCN2CC(=O)N(COC(=O)OCC(C)C)C(=O)C2)CC1=O`, the “activity change, negative = inhibition” value was -18.6% (inactive) and the viability change is -6.78%.

System in a further experiment: not listed separately
Description: qHTS for Inhibitors of Cell Surface uPA Generation: Validation Assay (AID 493164).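 Note: RAW 264.7 macrophage cells exposed to compound for 18 h; 0% is about no effect.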 The following applies: mouse cells, plasminogen activation; series mostly up to 38.3 µM; activity change: at the top concentration. The essentials: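 Compounds are titrated over seven points (2.45 nM–38.3 uM final) onto pre-plated RAW 264.7 cells and incubated for 18 h. Retained intracellular ATP, measured with ATP-Lite, indicates blocked lethal factor entry.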
As for `N[C@@H](Cc1cnc[nH]1)C(=O)O`, the “activity change” value is 0.514% (inactive).

Turning to `Nc1cc(Cl)c(NC2=NCCN2)c(Cl)c1`, the “activity change” value is -1.19% (inactive).

`CNCCC(Oc1ccccc1C)c1ccccc1` (centres undefined): the “activity change” value was 0.773% (inactive).

With `O=C1CCC(c2ccc(-n3ccnc3)cc2)=NN1`, the “activity change” value is -0.776% (inactive).

With `C[C@@H]1C(=O)NC2=Nc3cccc(Cl)c3CN21`, the “activity change” value is 1.5% (inactive).

With `C[N+]1(CCCCC[N+]2(C)CCCC2)CCCC1`, the “activity change” value is -0.91% (inactive).

With `CNCCC=C1c2ccccc2CCc2ccccc21`, the “activity change” value was -3.06% (inactive).

On to `C[C@]12CC[C@@H]3c4ccc(O)cc4CC[C@H]3[C@@H]1CC[C@@H]2O`, for which the “activity change” value was 0.484% (inactive).

Take `COc1cc(NS(C)(=O)=O)ccc1Nc1c2ccccc2nc2ccccc12`: the “activity change” value was 2.72% (inactive).

Regarding `CC1(C)CCC(NC(=O)[C@@H](N)CCC(=O)O)CC1`, the “activity change” value is -1.26% (inactive).

For `CC(C)COC(=O)OCN1C(=O)CN(CCN2CC(=O)N(COC(=O)OCC(C)C)C(=O)C2)CC1=O`, the “activity change” value was 1.85% (inactive).

The target in a further experiment is Galactokinase (Homo sapiens) (UniProt P51570). Description: qHTS Validation Assay for Inhibitors of Human Galactokinase (GALK) (AID 493189). Note: 0% is about no effect. To be noted: purified human GALK enzyme activity, qHTS 7-point titration; series mostly up to 57.5 µM; activity change, negative = inhibition: at the top concentration. The essentials: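 Enzyme activity is inferred from ATP consumption: human GALK phosphorylates galactose (100 uM) using 35 uM ATP for 1 h at room temperature, and luciferase-based Kinase-Glo Plus reports unconsumed ATP.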
Galactokinase (Homo sapiens), sequence (P51570 whole entry, looked up): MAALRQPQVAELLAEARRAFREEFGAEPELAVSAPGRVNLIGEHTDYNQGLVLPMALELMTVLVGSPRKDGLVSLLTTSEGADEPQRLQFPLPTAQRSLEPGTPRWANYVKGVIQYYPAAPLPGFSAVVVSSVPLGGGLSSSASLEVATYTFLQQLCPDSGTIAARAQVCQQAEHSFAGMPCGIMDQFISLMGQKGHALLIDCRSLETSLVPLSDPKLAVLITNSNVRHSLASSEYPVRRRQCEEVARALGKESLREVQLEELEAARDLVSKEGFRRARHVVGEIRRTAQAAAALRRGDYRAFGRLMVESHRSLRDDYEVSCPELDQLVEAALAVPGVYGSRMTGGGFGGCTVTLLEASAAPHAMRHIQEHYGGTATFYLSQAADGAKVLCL
In the case of `N[C@@H](Cc1cnc[nH]1)C(=O)O`, the “activity change, negative = inhibition” value was 2.86% (inactive).

As to `Nc1cc(Cl)c(NC2=NCCN2)c(Cl)c1`, the “activity change, negative = inhibition” value was 1.09% (inactive).

As to `CNCCC(Oc1ccccc1C)c1ccccc1` (centres undefined), the “activity change, negative = inhibition” value was 3.6% (inactive).

With `O=C1CCC(c2ccc(-n3ccnc3)cc2)=NN1`, the “activity change, negative = inhibition” value is 1.42% (inactive).

Regarding `C[C@@H]1C(=O)NC2=Nc3cccc(Cl)c3CN21`, the “activity change, negative = inhibition” value was -0.186% (inactive).

With `C[N+]1(CCCCC[N+]2(C)CCCC2)CCCC1`, the “activity change, negative = inhibition” value is 2.58% (inactive).

For `CNCCC=C1c2ccccc2CCc2ccccc21`, the “activity change, negative = inhibition” value was -2.35% (inactive).

As to `C[C@]12CC[C@@H]3c4ccc(O)cc4CC[C@H]3[C@@H]1CC[C@@H]2O`, the “activity change, negative = inhibition” value is -1.97% (inactive).

For the compound `COc1cc(NS(C)(=O)=O)ccc1Nc1c2ccccc2nc2ccccc12`, the “activity change, negative = inhibition” value was 3.96% (inactive).

Turning to `CC1(C)CCC(NC(=O)[C@@H](N)CCC(=O)O)CC1`, the “activity change, negative = inhibition” value was 0.508% (inactive).

With `CC(C)COC(=O)OCN1C(=O)CN(CCN2CC(=O)N(COC(=O)OCC(C)C)C(=O)C2)CC1=O`, the “activity change, negative = inhibition” value is 1.3% (inactive).

Regarding `COc1cc(-c2ccc(=O)[nH]n2)ccc1OC(F)F`, the “activity change, negative = inhibition” value is 0.0869% (inactive).

System in the next experiment: not listed separately
Briefly: Validation screen for small molecules that induce DNA re-replication in SW480 colon adenocarcinoma cells (AID 504364). Note: 0% is about no effect. To be noted: DNA re-replication phenotype (high-content imaging); series mostly up to 46.1 µM; activity (re-replication induction): at the top concentration. The essentials: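 Hoechst-stained SW480 nuclei, imaged at 405 nm excitation after 48 hr compound exposure, were counted for elevated DNA content as the re-replication signal.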
For the compound `N[C@@H](Cc1cnc[nH]1)C(=O)O`, the “activity (re-replication induction)” value was 12.5% (inactive).

Take `Nc1cc(Cl)c(NC2=NCCN2)c(Cl)c1`: the “activity (re-replication induction)” value was 0.716% (inactive).

For `CNCCC(Oc1ccccc1C)c1ccccc1` (centres undefined), the “activity (re-replication induction)” value was 20.6% (inactive).

Regarding `O=C1CCC(c2ccc(-n3ccnc3)cc2)=NN1`, the “activity (re-replication induction)” value is -10.7% (inactive).

As to `C[C@@H]1C(=O)NC2=Nc3cccc(Cl)c3CN21`, the “activity (re-replication induction)” value is -2.3% (inactive).

Regarding `C[N+]1(CCCCC[N+]2(C)CCCC2)CCCC1`, the “activity (re-replication induction)” value was -1.17% (inactive).

For the compound `CNCCC=C1c2ccccc2CCc2ccccc21`, the “activity (re-replication induction)” value was 6.07% (inactive).

Regarding `C[C@]12CC[C@@H]3c4ccc(O)cc4CC[C@H]3[C@@H]1CC[C@@H]2O`, the “activity (re-replication induction)” value was 13.7% (inactive).

Consider `COc1cc(NS(C)(=O)=O)ccc1Nc1c2ccccc2nc2ccccc12`, for which the “activity (re-replication induction)” value is 0.76% (inactive).

Turning to `CC1(C)CCC(NC(=O)[C@@H](N)CCC(=O)O)CC1`, the “activity (re-replication induction)” value was -9.68% (inactive).

With `COc1cc(-c2ccc(=O)[nH]n2)ccc1OC(F)F`, the “activity (re-replication induction)” value was -9.15% (inactive).

The next experiment concerns the target Peptidyl-prolyl cis-trans isomerase NIMA-interacting 1 (Homo sapiens) (UniProt Q13526). Briefly: qHTS Validation Assay to Find Inhibitors of Pin1 (AID 504536; active = well fitted inhibition curve with a large enough effect in the polarisation, with a control signal flat, not every such curve was filed as active; the % refers to the polarisation;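 note: 0% = full Pin1 enzyme wells and -100% = no-enzyme wells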). To be noted: Pin1 fluorescence polarization peptide binding assay; series mostly up to 57.5 µM; activity, negative = inhibition: at the top concentration. The essentials: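 Fluorescence polarization competition: compounds (titration) displace HiFluor-488-labeled Pin1-1b peptide from Pin1 (0.3 uM final) in pH 7.5 HEPES buffer with DTT, 10 min at room temperature; %Activity normalized to no-enzyme wells, curves fitted.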
As to `N[C@@H](Cc1cnc[nH]1)C(=O)O`, the “activity, negative = inhibition” value was 0.483% (inactive).

Consider `Nc1cc(Cl)c(NC2=NCCN2)c(Cl)c1`, for which the “activity, negative = inhibition” value is -0.621% (inactive).

Regarding `CNCCC(Oc1ccccc1C)c1ccccc1` (centres undefined), the “activity, negative = inhibition” value is -0.622% (inactive).

On to `O=C1CCC(c2ccc(-n3ccnc3)cc2)=NN1`, for which the “activity, negative = inhibition” value was 14.5% (inactive).

With `C[C@@H]1C(=O)NC2=Nc3cccc(Cl)c3CN21`, the “activity, negative = inhibition” value is -16.6% (inactive).

Take `C[N+]1(CCCCC[N+]2(C)CCCC2)CCCC1`: the “activity, negative = inhibition” value was 0.871% (inactive).

As to `CNCCC=C1c2ccccc2CCc2ccccc21`, the “activity, negative = inhibition” value is 0.656% (inactive).

In the case of `C[C@]12CC[C@@H]3c4ccc(O)cc4CC[C@H]3[C@@H]1CC[C@@H]2O`, the “activity, negative = inhibition” value is -4.05% (inactive).

For the compound `COc1cc(NS(C)(=O)=O)ccc1Nc1c2ccccc2nc2ccccc12`, the “activity, negative = inhibition” value is 2.86% (inactive).

For `CC1(C)CCC(NC(=O)[C@@H](N)CCC(=O)O)CC1`, the “activity, negative = inhibition” value is 6.61% (inactive).

On to `CC(C)COC(=O)OCN1C(=O)CN(CCN2CC(=O)N(COC(=O)OCC(C)C)C(=O)C2)CC1=O`, for which the “activity, negative = inhibition” value is -1.66% (inactive).

The target of a further experiment is phosphoglycerate mutase (Leishmania major) (UniProt Q4Q090). Description: qHTS Validation Assay to Find Inhibitors of Phosphoglycerate Mutase (AID 504548). Note: % is set by controls: 0 for no effect and ±100 for the full control effect. The following applies: biochemical enzyme activity; series mostly up to 57.5 µM; activity change, negative = inhibition: at the top concentration. The procedure, abridged: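 Lm PGAM at 1.25 nM final with substrate in 100 mM TEA pH 7.6, 5 mM MgCl2, 0.01% Tween-20; 45 min at room temperature. Kinase-GloPlus added, 10 min, end-point luminescence read.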
phosphoglycerate mutase (Leishmania major), sequence (Q4Q090 1-553): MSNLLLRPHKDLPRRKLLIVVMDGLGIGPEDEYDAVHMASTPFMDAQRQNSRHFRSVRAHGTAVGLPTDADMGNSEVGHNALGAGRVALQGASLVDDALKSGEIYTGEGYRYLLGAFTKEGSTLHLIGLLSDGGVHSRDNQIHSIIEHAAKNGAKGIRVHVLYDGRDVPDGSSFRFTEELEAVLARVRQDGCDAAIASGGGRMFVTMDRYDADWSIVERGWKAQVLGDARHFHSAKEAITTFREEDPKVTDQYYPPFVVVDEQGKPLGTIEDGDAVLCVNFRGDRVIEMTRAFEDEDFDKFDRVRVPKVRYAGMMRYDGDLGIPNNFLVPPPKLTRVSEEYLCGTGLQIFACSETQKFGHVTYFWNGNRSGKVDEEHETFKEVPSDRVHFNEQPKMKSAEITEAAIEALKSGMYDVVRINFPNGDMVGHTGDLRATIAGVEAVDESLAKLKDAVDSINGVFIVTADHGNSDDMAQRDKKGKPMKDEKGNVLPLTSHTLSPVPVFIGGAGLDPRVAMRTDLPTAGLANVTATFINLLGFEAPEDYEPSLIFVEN
For `N[C@@H](Cc1cnc[nH]1)C(=O)O`, the “activity change, negative = inhibition” value is 8.16% (inactive).

Regarding `Nc1cc(Cl)c(NC2=NCCN2)c(Cl)c1`, the “activity change, negative = inhibition” value is -2.53% (inactive).

With `CNCCC(Oc1ccccc1C)c1ccccc1` (centres undefined), the “activity change, negative = inhibition” value is -0.502% (inactive).

Take `O=C1CCC(c2ccc(-n3ccnc3)cc2)=NN1`: the “activity change, negative = inhibition” value is 2.58% (inactive).

Regarding `C[C@@H]1C(=O)NC2=Nc3cccc(Cl)c3CN21`, the “activity change, negative = inhibition” value was 2.49% (inactive).

Take `C[N+]1(CCCCC[N+]2(C)CCCC2)CCCC1`: the “activity change, negative = inhibition” value was 7.17% (inactive).

Turning to `CNCCC=C1c2ccccc2CCc2ccccc21`, the “activity change, negative = inhibition” value was 14.7% (inactive).

Consider `C[C@]12CC[C@@H]3c4ccc(O)cc4CC[C@H]3[C@@H]1CC[C@@H]2O`, for which the “activity change, negative = inhibition” value was -2.6% (inactive).

For the compound `COc1cc(NS(C)(=O)=O)ccc1Nc1c2ccccc2nc2ccccc12`, the “activity change, negative = inhibition” value is 10.6% (inactive).

Turning to `CC1(C)CCC(NC(=O)[C@@H](N)CCC(=O)O)CC1`, the “activity change, negative = inhibition” value is -2.57% (inactive).

For `CC(C)COC(=O)OCN1C(=O)CN(CCN2CC(=O)N(COC(=O)OCC(C)C)C(=O)C2)CC1=O`, the “activity change, negative = inhibition” value is -4.77% (inactive).
